{"source": "PubChem BioAssay (NCI)", "note": "About 83,000 compounds went through this panel and 20% of them were active in at least one assay; those are over-represented in the sample as a whole.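 Cell lines were cultured in 96-well plates, exposed to a single compound concentration, and assessed for percent growth 48 hours later.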 The source made the active and inactive calls. Rule for the calls: active = growth percent below 10; inactive = the rest.", "data": [{"test_system": "HL-60(TB) leukemia", "assay": "NCI-60 one-dose screen, 48 h (100 = growth as untreated, 0 = no growth, -100 = all killed)", "details": "10 µM unless noted", "values": [{"smiles": "Cc1cn(-c2cc(NC(=O)c3cncc(C#Cc4cnc5ccc(OCCCS(C)(=O)=O)nn45)c3)cc(C(F)(F)F)c2)cn1", "growth": "-6.15% (active)"}, {"smiles": "C#CCOC(=O)[C@@H]1CCCN1CC#C", "growth": "85.3% (inactive)"}, {"smiles": "Cc1ccc(NC(=O)c2ccc(CN3CCN(C)CC3)cc2)cc1Oc1ccc(-c2[nH]nc3ncnc(N)c23)cc1", "growth": "126% (inactive)"}, {"smiles": "C=C(C)[C@@H]1CC[C@]2(COP(=O)(OCC)OCC)CC[C@]3(C)[C@H](CC[C@@H]4[C@@]5(C)CCCNC(C)(C)[C@@H]5CC[C@]43C)[C@@H]12", "growth": "-56.4% (active)"}, {"smiles": "COc1ccc(/C=N/Nc2ccnc3cc(Cl)ccc23)cc1Cl", "growth": "-37.5% (active)"}, {"smiles": "O=C(CCCCCCN1CC(=O)N2[C@@H](c3cccc(Br)c3)c3[nH]c4ccccc4c3C[C@H]2C1=O)NO", "growth": "6.52% (active)"}, {"smiles": "O=C1[C@@H]2Cc3c([nH]c4ccccc34)[C@H](c3ccc(Br)cc3)N2C(=O)CN1C1CCN(Cc2c(Cl)cccc2Cl)CC1", "growth": "-79% (active)"}, {"smiles": "COc1ccc(N2CCN(C3=C(Cl)C(=O)c4ncccc4C3=O)CC2)cc1", "growth": "-4.99% (active)"}, {"smiles": "Cc1cc(S(=O)(=O)N(C)C)cc(NCC(=O)NC(=O)NCC(C)C)c1C", "growth": "128% (inactive)"}, {"smiles": "COc1ccc(C2CC(c3cccc(OCCCCOc4cccc(C5=NOC(c6ccc(OC)cc6)C5)c4)c3)=NO2)cc1", "note": "(stereo not given)", "growth": "89.6% (inactive)"}, {"smiles": "O=C1c2c(c3c4cccnc4[nH]c3c3ccc4ccccc4c23)C(=O)N1CCO", "growth": "97.1% (inactive)"}, {"smiles": "Cn1c(SCC(=O)Nc2ccc(-c3nc4ccc([N+](=O)[O-])cc4[nH]3)cc2)nc2ccccc2c1=O", "growth": "91.1% (inactive)"}, {"smiles": "O=C1Nc2ccccc2/C1=C/c1ccc(OCC(=O)c2ccccc2)cc1", "growth": "105% (inactive)"}, {"smiles": "CCN(CC)c1cn(-c2ccc(S(N)(=O)=O)cc2)nn1", "growth": "105% (inactive)"}, {"smiles": "Cc1csc(Nc2cccc(Nc3nc(C)cs3)c2)n1", "growth": "77.3% (inactive)"}, {"smiles": "CCN(CC)c1ccc(/C=N/NC(=O)c2ccc(S(N)(=O)=O)cc2)cc1", "growth": "2.37% (active)"}, {"smiles": "CS(=O)(=O)Nc1cc(-c2ccc3ncc(C#N)c(Nc4cccc(Cl)c4F)c3c2)cnc1Cl", "growth": "0.143% (active)"}, {"smiles": "COc1cc(Nc2c(C#N)cnn3cc(-c4cnn(CC(C)(C)O)c4)cc23)ccc1Cl", "growth": "47.8% (inactive)"}, {"smiles": "N#Cc1c(-c2cccs2)c(C#N)c(=O)n(Cc2nc3ccccc3[nH]2)c1N", "growth": "108% (inactive)"}, {"smiles": "COc1ccc(C(C)=C(c2ccc(OCCN3CCCCCC3)cc2)c2ccc(OCCN3CCCCCC3)cc2)cc1", "growth": "-46.9% (active)"}, {"smiles": "Fc1ccc(-c2cc3nc(C(Cl)Cl)nc(-c4ccc(F)cc4)n3n2)cc1", "growth": "-1.81% (active)"}, {"smiles": "O=C1Nc2ccccc2/C1=C/c1ccc(COCC2CO2)n1-c1ccc(O)cc1", "note": "(stereo not given)", "growth": "103% (inactive)"}, {"smiles": "COc1ccc([C@H]2c3[nH]c4ccccc4c3C[C@H]3C(=O)N(C4CCN(Cc5c(Cl)cccc5Cl)CC4)CC(=O)N23)c(OC)c1", "growth": "97% (inactive)"}, {"smiles": "Cn1ccnc1C(=O)/C=C/C=C/c1ccc(C(=O)Nc2ccc(F)cc2)cc1", "growth": "13.3% (inactive)"}, {"smiles": "C#C[C@]1(O)CC[C@H]2[C@@H]3CC=C4c5sc(Nc6cc(Cl)ccn6)nc5CC[C@]4(C)[C@H]3CC[C@@]21C", "growth": "2.68% (active)"}, {"smiles": "O=[N+]([O-])c1ccc(NC(=S)NNC(=S)Nc2ccc(Br)cc2)cc1", "growth": "93.1% (inactive)"}, {"smiles": "COc1ccccc1/C=C/C=N/NC1=NC2C(S1)N(C)C(=O)N2c1ccccc1", "note": "(stereo not given)", "growth": "-25.7% (active)"}, {"smiles": "COc1ccc(-c2cc(-c3ccc(Cl)cc3)c(C#N)c(=O)n2Cc2ccc(C(=O)O)cc2)cc1", "growth": "92.1% (inactive)"}, {"smiles": "CN1CCN(c2ccc(NC(=O)Nc3ccc4c(ccn4-c4cccc(C(N)=O)n4)c3)cc2C(F)(F)F)CC1", "growth": "66.1% (inactive)"}, {"smiles": "O=S(=O)(NCCCNc1nccc(-n2cnc3ccccc32)n1)c1ccc(F)cc1", "growth": "90.9% (inactive)"}, {"smiles": "CC(=O)c1cc(C(=O)N2c3ccccc3Sc3ccccc32)n2ccc3ccccc3c12", "growth": "9.89% (active)"}, {"smiles": "CC(=O)NC(C)(C)C(=O)N[C@@H](C)C(=O)NC(C)(C)C(=O)N[C@@H](C)C(=O)NC(C)(C)C(=O)N[C@@H](C)C(=O)N[C@@H](CCC(N)=O)C(=O)NC(C)(C)C(=O)N[C@H](C(=O)NC(C)(C)C(=O)NCC(=O)N[C@@H](CC(C)C)C(=O)NC(C)(C)C(=O)N1CCC[C@H]1C(=O)N[C@H](C(=O)NC(C)(C)C(=O)NC(C)(C)C(=O)N[C@@H](CCC(N)=O)C(=O)N[C@@H](CCC(N)=O)C(=O)N[C@H](CO)CC1CCCCC1)C(C)C)C(C)C", "growth": "10.3% [5 µM] (inactive)"}, {"smiles": "CN1CCN(c2nc(-c3csc(-c4ccncc4)n3)cc3ccccc23)CC1", "growth": "32.2% (inactive)"}, {"smiles": "CCOC(=O)c1c(Nc2ccccc2)nn2c(-c3ccc(Br)cc3)ccnc12", "growth": "90.6% (inactive)"}, {"smiles": "COc1cccc(N2CCN(c3ncnc4c3[nH]c3ccc(F)cc34)C[C@H]2C)c1", "growth": "33% (inactive)"}, {"smiles": "COc1ccc(C(=O)c2c(N)c(C#N)cn2-c2ccccc2OC)cc1", "growth": "-7.7% (active)"}, {"smiles": "CCCCCCNC(=O)Oc1ccc(/C(=C(/C)c2ccc(OC)cc2)c2ccc(OCCN3CCCCCC3)cc2)cc1", "growth": "-0.81% (active)"}, {"smiles": "COc1ccc(Cn2cc3c(c2-c2cc(OC)c(OC)c(OC)c2)CCCc2cnoc2-3)cc1N", "growth": "-9.82% (active)"}, {"smiles": "Oc1cccc2ccc(-c3nnc(SCc4ccc(O)c5ncccc45)o3)nc12", "growth": "13.7% (inactive)"}, {"smiles": "Cc1ccc(C(=O)CSc2nc3ccccc3c(=O)n2C)cc1", "growth": "87.4% (inactive)"}]}]}
